# Experimental data published in PMC7862700, “An all-to-all approach to the identification of sequence-specific readers for epigenetic DNA modifications on cytosine”.
# How the values were obtained:
# Experiment in all cases: DAPPL (digital affinity profiling via proximity ligation, sequencing); 10 mM Tris-HCl pH 7.5, 50 mM NaCl, 1 mM DTT, 4% glycerol, room temperature, 30 min; GST-TFs on glutathione beads, 16-mer random dsDNA library, 0.1% formaldehyde crosslink after washing; high values mean tight binding
# FEV = target: T1, FEV (Homo sapiens, UniProt Q99581 1-238); conditions: protein: recombinant; tags: N-terminal GST; dsDNA, one strand shown
# T1 sequence: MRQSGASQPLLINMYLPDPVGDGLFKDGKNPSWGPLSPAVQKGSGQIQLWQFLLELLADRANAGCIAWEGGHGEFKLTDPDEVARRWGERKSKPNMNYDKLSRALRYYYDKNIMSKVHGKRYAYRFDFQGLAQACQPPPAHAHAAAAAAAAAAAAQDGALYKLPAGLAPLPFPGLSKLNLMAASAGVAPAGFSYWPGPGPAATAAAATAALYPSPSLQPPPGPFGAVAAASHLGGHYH
# How it was run: (§1)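 Beads coated with glutathione captured GST-fused human transcription factors that had been expressed in yeast, and the factors were then given DNA barcodes and pooled with a tag-only sample. The pools were incubated with 200 nmole of a random double-stranded 16-mer DNA library in Tris/NaCl/DTT/glycerol buffer for 30 min at room temperature, washed, crosslinked with 0.1% formaldehyde and proximity-ligated with BsaI/T4 ligase at 37 °C for 1 h. PCR amplification and Illumina NextSeq500 sequencing came last. Binding signal is each hexamer's read frequency for a factor divided by its frequency for the tag-only sample.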
# ETV5 = ETV5 (Homo sapiens, UniProt P41161 1-510); conditions: protein: recombinant; tags: N-terminal GST; dsDNA, one strand shown
# How it was run: as §1
# HSF1 = HSF1 (Homo sapiens, UniProt Q00613 1-529); conditions: protein: recombinant; tags: N-terminal GST; chain copies: 3; dsDNA, one strand shown
# How it was run: as §1
# SPIC = target: T2, SPIC (Homo sapiens, UniProt Q8N5J4 1-248); conditions: protein: recombinant; tags: N-terminal GST; dsDNA, one strand shown
# T2 sequence: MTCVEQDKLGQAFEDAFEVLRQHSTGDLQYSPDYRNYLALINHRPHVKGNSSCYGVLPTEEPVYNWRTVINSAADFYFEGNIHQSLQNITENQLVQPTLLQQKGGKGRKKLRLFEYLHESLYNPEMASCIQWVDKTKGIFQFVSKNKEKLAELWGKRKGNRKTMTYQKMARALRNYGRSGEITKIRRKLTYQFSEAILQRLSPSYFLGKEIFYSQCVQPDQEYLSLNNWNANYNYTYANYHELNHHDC
# How it was run: as §1
# ELF4 = ELF4 (Homo sapiens, UniProt Q99607 1-663); conditions: protein: recombinant; tags: N-terminal GST; dsDNA, one strand shown
# How it was run: as §1
# ELK4 = target: T3, ELK4 (Homo sapiens, UniProt P28324-2 1-405); conditions: protein: recombinant; tags: N-terminal GST; dsDNA, one strand shown
# T3 sequence: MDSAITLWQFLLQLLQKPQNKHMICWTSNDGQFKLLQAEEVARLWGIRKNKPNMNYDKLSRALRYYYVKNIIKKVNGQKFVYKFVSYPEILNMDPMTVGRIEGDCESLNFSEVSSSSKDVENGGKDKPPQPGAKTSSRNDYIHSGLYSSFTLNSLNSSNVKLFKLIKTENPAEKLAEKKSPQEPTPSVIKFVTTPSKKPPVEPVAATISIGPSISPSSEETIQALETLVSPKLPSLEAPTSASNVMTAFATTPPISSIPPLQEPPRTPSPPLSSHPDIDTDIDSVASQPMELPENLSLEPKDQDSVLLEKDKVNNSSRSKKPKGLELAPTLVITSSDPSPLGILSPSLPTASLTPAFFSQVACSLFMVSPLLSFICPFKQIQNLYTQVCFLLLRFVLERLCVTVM
# How it was run: as §1
# ETV2 = target: T4, ETV2 (Homo sapiens, UniProt O00321 1-342); conditions: protein: recombinant; tags: N-terminal GST; dsDNA, one strand shown
# T4 sequence: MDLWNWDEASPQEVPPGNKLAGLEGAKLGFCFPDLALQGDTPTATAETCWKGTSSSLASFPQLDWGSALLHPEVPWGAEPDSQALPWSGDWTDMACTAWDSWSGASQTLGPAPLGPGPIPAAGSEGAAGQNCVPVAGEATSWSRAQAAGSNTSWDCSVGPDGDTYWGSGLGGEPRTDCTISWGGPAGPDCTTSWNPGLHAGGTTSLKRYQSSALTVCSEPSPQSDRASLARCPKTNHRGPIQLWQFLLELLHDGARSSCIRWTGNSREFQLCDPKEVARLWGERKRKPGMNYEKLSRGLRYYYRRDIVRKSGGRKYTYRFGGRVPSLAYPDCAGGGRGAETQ
# How it was run: as §1
# ELF3 = target: T5, ELF3 (Homo sapiens, UniProt P78545 1-371); conditions: protein: recombinant; tags: N-terminal GST; dsDNA, one strand shown
# T5 sequence: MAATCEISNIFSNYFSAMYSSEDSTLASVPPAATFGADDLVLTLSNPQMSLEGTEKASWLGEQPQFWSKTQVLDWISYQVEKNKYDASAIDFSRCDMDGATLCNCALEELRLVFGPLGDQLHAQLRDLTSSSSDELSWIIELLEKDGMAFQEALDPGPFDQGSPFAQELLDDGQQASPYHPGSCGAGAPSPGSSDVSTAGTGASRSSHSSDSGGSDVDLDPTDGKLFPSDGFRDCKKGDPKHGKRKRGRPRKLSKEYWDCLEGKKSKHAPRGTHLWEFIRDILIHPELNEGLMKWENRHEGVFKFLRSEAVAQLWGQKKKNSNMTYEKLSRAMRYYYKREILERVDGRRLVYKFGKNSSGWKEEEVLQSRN
# How it was run: as §1
# CRX = CRX (Homo sapiens, UniProt O43186 1-299); conditions: protein: recombinant; tags: N-terminal GST; dsDNA, one strand shown
# How it was run: as §1
# ETV1 = ETV1 (Homo sapiens, UniProt P50549 1-477); conditions: protein: recombinant; tags: N-terminal GST; dsDNA, one strand shown
# How it was run: as §1
# ERF = target: T6, ERF (Homo sapiens, UniProt P50548 1-548); conditions: protein: recombinant; tags: N-terminal GST; dsDNA, one strand shown
# T6 sequence: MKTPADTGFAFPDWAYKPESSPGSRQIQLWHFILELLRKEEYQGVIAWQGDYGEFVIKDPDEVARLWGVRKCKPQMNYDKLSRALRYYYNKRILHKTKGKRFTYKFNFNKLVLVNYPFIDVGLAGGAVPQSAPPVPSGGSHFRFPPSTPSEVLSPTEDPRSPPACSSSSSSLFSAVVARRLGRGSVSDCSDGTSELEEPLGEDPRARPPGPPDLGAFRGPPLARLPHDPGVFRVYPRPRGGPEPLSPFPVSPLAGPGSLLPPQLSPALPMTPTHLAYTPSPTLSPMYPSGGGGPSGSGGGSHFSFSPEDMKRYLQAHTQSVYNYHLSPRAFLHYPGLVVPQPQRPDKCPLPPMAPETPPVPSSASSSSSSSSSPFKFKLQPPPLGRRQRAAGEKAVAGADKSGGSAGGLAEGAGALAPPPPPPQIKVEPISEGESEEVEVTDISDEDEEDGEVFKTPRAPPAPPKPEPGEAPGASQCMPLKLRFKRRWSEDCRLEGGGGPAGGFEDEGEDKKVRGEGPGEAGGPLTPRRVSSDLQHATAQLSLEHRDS
# How it was run: as §1
# ETV3L = target: T7, ETV3L (Homo sapiens, UniProt Q6ZN32 1-361); conditions: protein: recombinant; tags: N-terminal GST; dsDNA, one strand shown
# T7 sequence: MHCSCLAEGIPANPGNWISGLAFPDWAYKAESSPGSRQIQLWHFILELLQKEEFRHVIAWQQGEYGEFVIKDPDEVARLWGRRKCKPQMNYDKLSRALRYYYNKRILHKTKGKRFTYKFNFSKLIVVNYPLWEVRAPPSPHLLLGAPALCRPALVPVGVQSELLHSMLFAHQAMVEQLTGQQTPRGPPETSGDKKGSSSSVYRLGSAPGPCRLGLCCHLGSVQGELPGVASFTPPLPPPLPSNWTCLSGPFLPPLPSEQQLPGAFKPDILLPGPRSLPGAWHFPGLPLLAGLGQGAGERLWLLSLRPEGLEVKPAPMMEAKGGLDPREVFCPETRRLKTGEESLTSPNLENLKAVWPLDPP
# How it was run: as §1
# ETS2 = target: T8, ETS2 (Homo sapiens, UniProt P15036 1-469); conditions: protein: recombinant; tags: N-terminal GST; dsDNA, one strand shown
# T8 sequence: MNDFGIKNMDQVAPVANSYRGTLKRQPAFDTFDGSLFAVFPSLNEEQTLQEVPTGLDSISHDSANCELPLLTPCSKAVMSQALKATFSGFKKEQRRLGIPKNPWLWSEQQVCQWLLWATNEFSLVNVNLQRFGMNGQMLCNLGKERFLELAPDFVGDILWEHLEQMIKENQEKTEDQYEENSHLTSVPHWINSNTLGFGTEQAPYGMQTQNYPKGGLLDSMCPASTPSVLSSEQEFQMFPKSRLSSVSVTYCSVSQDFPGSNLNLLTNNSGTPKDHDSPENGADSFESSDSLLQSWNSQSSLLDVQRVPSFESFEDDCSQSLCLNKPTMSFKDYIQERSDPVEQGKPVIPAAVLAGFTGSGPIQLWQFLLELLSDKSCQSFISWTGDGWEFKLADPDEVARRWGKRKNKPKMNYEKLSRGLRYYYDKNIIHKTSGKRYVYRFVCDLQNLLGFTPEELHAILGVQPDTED
# How it was run: as §1
# SPDEF = target: T9, SPDEF (Homo sapiens, UniProt O95238 1-335); conditions: protein: recombinant; tags: N-terminal GST; dsDNA, one strand shown
# T9 sequence: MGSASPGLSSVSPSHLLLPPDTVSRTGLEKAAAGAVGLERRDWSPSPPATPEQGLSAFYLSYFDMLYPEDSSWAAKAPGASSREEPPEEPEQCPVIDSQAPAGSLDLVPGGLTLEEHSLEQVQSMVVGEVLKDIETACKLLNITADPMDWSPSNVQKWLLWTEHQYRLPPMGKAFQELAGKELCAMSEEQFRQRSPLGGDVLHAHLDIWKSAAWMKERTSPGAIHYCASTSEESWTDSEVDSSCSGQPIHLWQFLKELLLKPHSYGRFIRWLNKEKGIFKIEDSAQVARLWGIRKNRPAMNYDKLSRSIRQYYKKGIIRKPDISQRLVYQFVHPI
# How it was run: as §1
# ETV7 = target: T10, ETV7 (Homo sapiens, UniProt Q9Y603 1-341); conditions: protein: recombinant; tags: N-terminal GST; dsDNA, one strand shown
# T10 sequence: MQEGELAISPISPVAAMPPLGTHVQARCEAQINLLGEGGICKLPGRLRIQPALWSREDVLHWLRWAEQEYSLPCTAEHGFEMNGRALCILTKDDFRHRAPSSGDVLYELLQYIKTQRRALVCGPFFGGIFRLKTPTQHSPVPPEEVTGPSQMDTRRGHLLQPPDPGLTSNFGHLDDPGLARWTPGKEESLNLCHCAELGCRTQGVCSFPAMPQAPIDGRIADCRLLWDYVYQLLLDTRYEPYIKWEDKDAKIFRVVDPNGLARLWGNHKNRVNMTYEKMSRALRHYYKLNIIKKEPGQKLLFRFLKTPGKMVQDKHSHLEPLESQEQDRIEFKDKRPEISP
# How it was run: as §1
# ELF5 = target: T11, ELF5 (Homo sapiens, UniProt Q9UKW6-2 1-255); conditions: protein: recombinant; tags: N-terminal GST; dsDNA, one strand shown
# T11 sequence: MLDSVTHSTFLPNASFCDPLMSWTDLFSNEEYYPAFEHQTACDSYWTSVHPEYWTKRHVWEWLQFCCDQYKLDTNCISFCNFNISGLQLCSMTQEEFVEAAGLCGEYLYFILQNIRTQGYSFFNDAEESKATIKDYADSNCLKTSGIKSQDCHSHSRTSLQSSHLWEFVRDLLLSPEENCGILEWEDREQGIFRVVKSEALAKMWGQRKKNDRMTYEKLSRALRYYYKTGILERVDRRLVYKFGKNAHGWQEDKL
# How it was run: as §1
# ETV3 = target: T12, ETV3 (Homo sapiens, UniProt P41162-2 1-143); conditions: protein: recombinant; tags: N-terminal GST; dsDNA, one strand shown
# T12 sequence: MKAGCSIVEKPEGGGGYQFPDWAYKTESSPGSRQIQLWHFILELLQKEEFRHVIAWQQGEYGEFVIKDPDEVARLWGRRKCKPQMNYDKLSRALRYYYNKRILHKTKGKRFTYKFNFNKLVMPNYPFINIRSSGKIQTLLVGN
# How it was run: as §1
# ETV6 = ETV6 (Homo sapiens, UniProt P41212 1-452); conditions: protein: recombinant; tags: N-terminal GST; dsDNA, one strand shown
# How it was run: as §1
# HSF1, sequence (Q00613 whole entry): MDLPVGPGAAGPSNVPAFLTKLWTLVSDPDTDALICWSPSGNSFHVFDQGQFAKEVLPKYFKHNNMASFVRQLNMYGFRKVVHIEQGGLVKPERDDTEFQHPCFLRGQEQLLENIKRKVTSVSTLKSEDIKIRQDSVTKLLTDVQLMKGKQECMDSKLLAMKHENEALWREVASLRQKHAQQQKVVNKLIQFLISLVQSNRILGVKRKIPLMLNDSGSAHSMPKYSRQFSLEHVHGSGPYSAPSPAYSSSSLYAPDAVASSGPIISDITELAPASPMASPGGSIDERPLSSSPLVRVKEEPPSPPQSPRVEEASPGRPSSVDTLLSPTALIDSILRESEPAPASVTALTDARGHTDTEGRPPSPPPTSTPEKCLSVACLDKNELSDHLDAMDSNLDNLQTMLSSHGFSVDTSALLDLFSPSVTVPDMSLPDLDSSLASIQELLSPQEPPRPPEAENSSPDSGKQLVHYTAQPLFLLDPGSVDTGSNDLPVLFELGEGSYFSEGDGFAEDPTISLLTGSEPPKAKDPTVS
# ELF4, sequence (Q99607 whole entry): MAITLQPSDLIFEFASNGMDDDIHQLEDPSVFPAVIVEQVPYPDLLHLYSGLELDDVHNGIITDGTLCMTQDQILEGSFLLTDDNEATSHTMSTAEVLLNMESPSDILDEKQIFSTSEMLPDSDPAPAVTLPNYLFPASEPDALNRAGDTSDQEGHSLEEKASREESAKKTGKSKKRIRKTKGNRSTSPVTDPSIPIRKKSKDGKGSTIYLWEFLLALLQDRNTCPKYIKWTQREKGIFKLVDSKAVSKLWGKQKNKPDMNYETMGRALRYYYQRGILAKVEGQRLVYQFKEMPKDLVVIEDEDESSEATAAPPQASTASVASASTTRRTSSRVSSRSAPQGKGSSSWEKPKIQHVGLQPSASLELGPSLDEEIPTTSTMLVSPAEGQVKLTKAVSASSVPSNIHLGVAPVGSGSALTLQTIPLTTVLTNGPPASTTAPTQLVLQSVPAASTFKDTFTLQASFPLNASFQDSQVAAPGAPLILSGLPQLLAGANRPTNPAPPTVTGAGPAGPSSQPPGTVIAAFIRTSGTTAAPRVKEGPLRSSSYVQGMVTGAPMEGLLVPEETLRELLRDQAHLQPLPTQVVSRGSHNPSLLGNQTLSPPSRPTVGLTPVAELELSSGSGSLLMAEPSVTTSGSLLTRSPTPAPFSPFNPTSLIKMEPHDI
# ETV5, sequence (P41161 whole entry): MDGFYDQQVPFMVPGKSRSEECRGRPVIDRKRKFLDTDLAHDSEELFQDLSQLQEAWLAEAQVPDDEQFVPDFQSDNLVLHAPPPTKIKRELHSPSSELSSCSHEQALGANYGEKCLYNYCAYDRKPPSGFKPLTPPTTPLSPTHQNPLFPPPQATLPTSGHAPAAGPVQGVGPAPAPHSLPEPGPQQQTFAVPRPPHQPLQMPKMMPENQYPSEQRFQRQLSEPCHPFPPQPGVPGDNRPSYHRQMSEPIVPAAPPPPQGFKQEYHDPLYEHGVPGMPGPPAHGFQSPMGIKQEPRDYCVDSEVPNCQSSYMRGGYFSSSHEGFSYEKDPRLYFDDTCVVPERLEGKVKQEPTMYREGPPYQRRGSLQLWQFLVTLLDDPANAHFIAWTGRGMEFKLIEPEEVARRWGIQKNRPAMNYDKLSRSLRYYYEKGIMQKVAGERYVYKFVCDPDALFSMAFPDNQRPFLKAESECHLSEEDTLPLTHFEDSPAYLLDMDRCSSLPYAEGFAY
# ETV1, sequence (P50549 whole entry): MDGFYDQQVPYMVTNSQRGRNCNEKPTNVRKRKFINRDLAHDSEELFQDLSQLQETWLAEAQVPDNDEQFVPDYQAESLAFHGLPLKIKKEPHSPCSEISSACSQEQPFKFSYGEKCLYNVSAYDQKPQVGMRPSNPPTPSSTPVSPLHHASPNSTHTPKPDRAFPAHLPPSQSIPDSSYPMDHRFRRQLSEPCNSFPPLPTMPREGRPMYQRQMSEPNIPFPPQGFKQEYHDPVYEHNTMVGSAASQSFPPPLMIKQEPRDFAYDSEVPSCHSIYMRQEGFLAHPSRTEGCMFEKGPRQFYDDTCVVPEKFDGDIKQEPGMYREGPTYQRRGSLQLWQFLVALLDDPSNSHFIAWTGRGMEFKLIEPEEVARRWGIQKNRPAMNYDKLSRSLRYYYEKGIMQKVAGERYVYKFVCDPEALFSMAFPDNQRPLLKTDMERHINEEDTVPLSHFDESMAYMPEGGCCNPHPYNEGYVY
# CRX, sequence (O43186 whole entry): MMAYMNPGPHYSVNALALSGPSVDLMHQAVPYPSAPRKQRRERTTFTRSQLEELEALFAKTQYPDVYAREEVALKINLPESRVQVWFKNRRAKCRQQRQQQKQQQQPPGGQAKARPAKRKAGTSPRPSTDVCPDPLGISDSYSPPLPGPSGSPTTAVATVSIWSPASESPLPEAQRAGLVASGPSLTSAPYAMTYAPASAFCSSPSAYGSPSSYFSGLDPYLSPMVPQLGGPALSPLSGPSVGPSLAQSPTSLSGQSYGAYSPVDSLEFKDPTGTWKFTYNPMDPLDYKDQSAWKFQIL
# ETV6, sequence (P41212 whole entry): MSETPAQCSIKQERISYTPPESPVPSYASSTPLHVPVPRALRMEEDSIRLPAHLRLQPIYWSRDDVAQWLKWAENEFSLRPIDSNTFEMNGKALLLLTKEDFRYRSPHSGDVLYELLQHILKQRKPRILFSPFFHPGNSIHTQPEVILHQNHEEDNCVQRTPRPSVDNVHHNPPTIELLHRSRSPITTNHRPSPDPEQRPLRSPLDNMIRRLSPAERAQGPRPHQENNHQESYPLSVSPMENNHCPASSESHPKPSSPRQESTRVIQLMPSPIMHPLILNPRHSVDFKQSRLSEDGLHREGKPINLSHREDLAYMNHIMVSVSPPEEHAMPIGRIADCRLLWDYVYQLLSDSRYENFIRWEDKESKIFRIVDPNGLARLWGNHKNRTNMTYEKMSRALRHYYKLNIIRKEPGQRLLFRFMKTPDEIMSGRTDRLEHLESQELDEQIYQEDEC
sequence,measurement,setting,value
TTTGGT,binding signal,FEV,"1.37 fold enrichment (6-mer frequency, TF over GST control)"
same,binding signal,ETV5,"1.29 fold enrichment (6-mer frequency, TF over GST control)"
same,binding signal,HSF1,"1.36 fold enrichment (6-mer frequency, TF over GST control)"
same,binding signal,SPIC,"1.37 fold enrichment (6-mer frequency, TF over GST control)"
same,binding signal,ELF4,"1.3 fold enrichment (6-mer frequency, TF over GST control)"
same,binding signal,ELK4,"1.44 fold enrichment (6-mer frequency, TF over GST control)"
same,binding signal,ETV2,"1.43 fold enrichment (6-mer frequency, TF over GST control)"
same,binding signal,ELF3,"1.17 fold enrichment (6-mer frequency, TF over GST control)"
same,binding signal,CRX,"1.51 fold enrichment (6-mer frequency, TF over GST control)"
same,binding signal,ETV1,"1.36 fold enrichment (6-mer frequency, TF over GST control)"
same,binding signal,ERF,"1.49 fold enrichment (6-mer frequency, TF over GST control)"
same,binding signal,ETV3L,"1.36 fold enrichment (6-mer frequency, TF over GST control)"
same,binding signal,ETS2,"1.43 fold enrichment (6-mer frequency, TF over GST control)"
same,binding signal,SPDEF,"1.28 fold enrichment (6-mer frequency, TF over GST control)"
same,binding signal,ETV7,"1.45 fold enrichment (6-mer frequency, TF over GST control)"
same,binding signal,ELF5,"1.4 fold enrichment (6-mer frequency, TF over GST control)"
same,binding signal,ETV3,"1.39 fold enrichment (6-mer frequency, TF over GST control)"
same,binding signal,ETV6,"1.36 fold enrichment (6-mer frequency, TF over GST control)"
